Results as given in PubChem BioAssay (Tox21).
Values joined by “and” are separate entries in the source; they are usually repeats but may differ in a detail not shown here. Equal values may be shown once. Records with an inconclusive call do not appear. A call without a number means that no potency is given here. Active and inactive are the calls of the source. Unless noted, calls follow the shape of the dose curve; as a rule, active = well fitted curve in the direction sought with a large enough effect in the repeat runs; inconclusive = weak or mixed curves; inactive = no such curve, though single readings can be large; an effect the other way counts as inactive or inconclusive.

Key:
[1] = qHTS assay to identify small molecule antagonists of the androgen receptor (AR) signaling pathway using the MDA cell line in the presence of 0.5 nM R1881 - cell viability counter screen (AID 1259242); also: nearly all actives have a fitted effect of over 45% in size; also: potency is read from the fitted curve at half-maximal effect
In short: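 qHTS format. MDA-kb2 (MMTV-luc, AR/GR responsive) + cpd + 0.5 nM R1881 final, 16 hr 37C/0% CO2 → CellTiter-Fluor 30 min → fluorescence intensity.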

[2] = molecular target: Androgen receptor (Homo sapiens) (UniProt P10275); assay: qHTS assay to identify small molecule antagonists of the androgen receptor (AR) signaling pathway using the MDA cell line in the presence of 0.5 nM R1881 (AID 1259243); also: nearly all actives have a fitted effect of over 50% in size; also: potency is read from the fitted curve at half-maximal effect
Sequence of Androgen receptor (Homo sapiens) (P10275 whole entry, looked up): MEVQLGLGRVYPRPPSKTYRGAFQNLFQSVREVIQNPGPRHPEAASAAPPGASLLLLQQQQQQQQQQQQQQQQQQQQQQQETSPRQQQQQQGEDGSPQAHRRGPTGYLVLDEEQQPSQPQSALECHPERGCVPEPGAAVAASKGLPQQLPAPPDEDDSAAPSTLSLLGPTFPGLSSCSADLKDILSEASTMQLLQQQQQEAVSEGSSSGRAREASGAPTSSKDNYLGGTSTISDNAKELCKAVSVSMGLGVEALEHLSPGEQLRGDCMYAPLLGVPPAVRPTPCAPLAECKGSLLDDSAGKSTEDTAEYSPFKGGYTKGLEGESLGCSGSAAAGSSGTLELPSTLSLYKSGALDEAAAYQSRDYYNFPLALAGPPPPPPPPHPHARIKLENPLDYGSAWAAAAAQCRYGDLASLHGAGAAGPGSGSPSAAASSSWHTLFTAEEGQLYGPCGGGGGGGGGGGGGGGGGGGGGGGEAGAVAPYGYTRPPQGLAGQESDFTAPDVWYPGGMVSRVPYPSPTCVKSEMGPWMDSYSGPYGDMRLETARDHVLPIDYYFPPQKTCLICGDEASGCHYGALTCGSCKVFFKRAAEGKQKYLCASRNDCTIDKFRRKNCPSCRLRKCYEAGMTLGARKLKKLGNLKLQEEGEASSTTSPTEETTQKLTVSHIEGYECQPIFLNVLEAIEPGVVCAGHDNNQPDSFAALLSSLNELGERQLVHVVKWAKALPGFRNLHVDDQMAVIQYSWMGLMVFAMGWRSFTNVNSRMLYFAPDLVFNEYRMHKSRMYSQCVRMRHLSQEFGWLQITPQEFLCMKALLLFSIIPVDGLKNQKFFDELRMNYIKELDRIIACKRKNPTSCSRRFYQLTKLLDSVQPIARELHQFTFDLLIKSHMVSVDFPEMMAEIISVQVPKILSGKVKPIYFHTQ
In short: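 Antagonist mode quantitative HTS in MDA-kb2 MMTV-luciferase cells, agonist R1881 at 0.5 nM final, 16 hr exposure at 37C and 0% CO2, luminescent detection.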

[3] = molecular target: Estrogen receptor (Homo sapiens) (UniProt P03372); assay: qHTS assay to identify small molecule antagonists of the estrogen receptor alpha (ER-alpha) signaling pathway using the BG1 cell line in the presence of 0.1 nM 17-beta-estradiol (AID 1259244); also: nearly all actives have a fitted effect of over 50% in size; also: potency is read from the fitted curve at half-maximal effect
Sequence of Estrogen receptor (Homo sapiens) (P03372 whole entry, looked up): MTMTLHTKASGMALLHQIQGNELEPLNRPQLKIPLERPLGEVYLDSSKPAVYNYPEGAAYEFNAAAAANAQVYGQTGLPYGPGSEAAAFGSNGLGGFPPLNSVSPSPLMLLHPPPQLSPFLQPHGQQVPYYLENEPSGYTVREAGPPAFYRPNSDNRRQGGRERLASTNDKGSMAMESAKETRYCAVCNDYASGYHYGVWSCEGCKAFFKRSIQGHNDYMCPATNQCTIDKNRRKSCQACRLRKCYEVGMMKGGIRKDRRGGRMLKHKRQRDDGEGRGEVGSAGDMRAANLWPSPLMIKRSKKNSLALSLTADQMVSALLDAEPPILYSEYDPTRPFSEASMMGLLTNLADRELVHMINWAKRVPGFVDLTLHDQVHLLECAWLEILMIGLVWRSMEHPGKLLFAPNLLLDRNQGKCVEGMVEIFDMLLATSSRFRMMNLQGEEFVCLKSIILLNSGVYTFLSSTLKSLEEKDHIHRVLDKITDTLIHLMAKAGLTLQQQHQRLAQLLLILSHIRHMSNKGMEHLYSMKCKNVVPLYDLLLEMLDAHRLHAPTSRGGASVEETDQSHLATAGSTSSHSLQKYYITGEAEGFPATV
In short: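 Reporter is a stably transfected luciferase under four estrogen responsive elements in VM7Luc4E2 cells expressing native full-length ER-alpha; inhibition of 0.1 nM (final) 17beta-estradiol-driven signal over 22 h is read by luminescence.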

[4] = qHTS assay to identify small molecule HDAC inhibitors (AID 1259364); also: potency is read from the fitted curve at half-maximal effect;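 also: wild-type HCT-116 cells with endogenous class I/II HDAC activity; nearly all actives have a fitted effect of over 45% in size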
In short: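 Quantitative high-throughput format: overnight-seeded HCT-116 cells got compounds for 2 hr at 37C; HDAC-Glo I/II reagent added, 30 min RT, luminescence measured.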

[5] = qHTS assay to identify small molecule HDAC inhibitors - cell viability counter screen (AID 1259365); also: nearly all actives have a fitted effect of over 50% in size; also: potency is read from the fitted curve at half-maximal effect
In short: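 Luminescence from CellTiter-Glo, developed 30min at room temperature, reports viability of wild-type HCT-116 cells treated 2hr with compounds at 37 C and 5% CO2 after overnight plating.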

[6] = qHTS assay to identify small molecule agonists of the sonic hedgehog signaling (Shh) pathway - cell viability counter screen (AID 1259366); also: nearly all actives have a fitted effect of over 50% in size; also: potency is read from the fitted curve at half-maximal effect
In short: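 Cytotoxicity counter screen run in the same wells as the Shh reporter assay. NIH/3T3 cells carrying a Gli1 response element–driven luciferase were treated with DMSO-dissolved compounds for 24hr, and live-cell protease activity was measured with CellTiter-Fluor.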

[7] = qHTS assay to identify small molecule antagonists of the sonic hedgehog signaling (Shh) pathway - cell viability counter screen (AID 1259367); also: nearly all actives have a fitted effect of over 55% in size; also: potency is read from the fitted curve at half-maximal effect
In short: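 Viability was read by CellTiter-Fluor fluorescence in the same wells, reagent added 23 hr into compound treatment and incubated 1 hr at 37C. The 3T3 Gli1-Luc reporter cells (2,000/well) received conditioned medium after compound and ran 24 hr.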

[8] = qHTS assay to identify small molecule agonists of the sonic hedgehog signaling (Shh) pathway (AID 1259368; calls by dose curve;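 also: NIH/3T3-derived 3T3Gli1-Luc cells carrying a stable Gli1-driven firefly luciferase reporter; series mostly up to about 92 µM; nearly all actives have a fitted effect of over 15% in size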)
In short: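 Quantitative high-throughput format using a Gli1-driven firefly luciferase reporter line derived from NIH/3T3 cells. After a 24 hr compound treatment at 37 C and 5% CO2, luminescence reported Gli1 response element activity.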

[9] = qHTS assay to identify small molecule antagonists of the sonic hedgehog signaling (Shh) pathway (AID 1259369; calls by dose curve; also: nearly all actives have a fitted effect of over 45% in size; also: potency is read from the fitted curve at half-maximal effect)
In short: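 Stable Gli1-Luc reporter NIH/3T3 clone; quantitative HTS in stimulated mode with conditioned medium. Luminescence measured after 24hr compound treatment at 37 C.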

[10] = qHTS assay to identify small molecule agonists of the androgen receptor (AR) signaling pathway in the presence of an antagonist - cell viability counter screen (AID 1259379); also: nearly all actives have a fitted effect of over 25% in size; also: potency is read from the fitted curve at half-maximal effect
In short: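 Nilutamide-containing (3.0uM final) MDA-kb2 cultures, 3,000 cells/well, were treated with compounds across 15 concentrations. After 16 hr at 37C with no CO2, cell viability was determined by CellTiter-Fluor fluorescence in the luciferase assay wells.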

[11] = qHTS assay to identify small molecule agonists of the estrogen receptor beta (ER-beta) signaling pathway - cell viability counter screen (AID 1259380); also: nearly all actives have a fitted effect of over 30% in size; also: potency is read from the fitted curve at half-maximal effect
In short: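 Steps: plate ER-beta-UAS-bla HEK293T cells, rest 6 hr; add compounds in DMSO; incubate 16 hr at 37C, 5% CO2; add FRET substrate 2 hr; add CellTiter-Glo, wait 30 min at room temperature; read luminescence.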

[12] = molecular target: Androgen receptor (Homo sapiens) (UniProt P10275); assay: qHTS assay to identify small molecule agonists of the androgen receptor (AR) signaling pathway in the presence of an antagonist (AID 1259381; calls by dose curve; also: nearly all actives have a fitted effect of over 15% in size)
In short: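 Reporter-gene luminescence from MDA-kb2 cells exposed 16hr at 37C (0% CO2) to 15-point compound titrations with 3.0uM final nilutamide as AR antagonist.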

[13] = qHTS assay to identify small molecule antagonists of the estrogen receptor beta (ER-beta) signaling pathway - cell viability counter screen (AID 1259382); also: nearly all actives have a fitted effect of over 55% in size; also: potency is read from the fitted curve at half-maximal effect
In short: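 Viability is scored by CellTiter-Glo luminescence (30 min, room temperature) in ER-beta-UAS-bla HEK293T wells already read for reporter fluorescence. Compound exposure lasts 16 hr at 37C alongside 1nM 17-beta-estradiol in charcoal-stripped serum medium.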

[14] = molecular target: Estrogen receptor (Homo sapiens) (UniProt P03372); assay: qHTS assay to identify small molecule agonists of the estrogen receptor alpha (ER-alpha) signaling pathway in the presence of an antagonist (AID 1259383; calls by dose curve; also: top concentration of the series differs between compounds; nearly all actives have a fitted effect of over 15% in size)
In short: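 Readout was ERE-driven luciferase luminescence in VM7Luc4E2 cells, which express full-length ER-alpha endogenously. Compounds were tested at 15 concentrations for 22hr alongside 10.0nM ICI-182,780 (final concentration).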

[15] = molecular target: Estrogen receptor beta (Homo sapiens) (UniProt Q92731); assay: qHTS assay to identify small molecule agonists of the estrogen receptor beta (ER-beta) signaling pathway (AID 1259377; active = well fitted activation curve with a large enough effect in the signal ratio in the repeat runs, not every such curve was filed as active; the % refers to the signal ratio)
Sequence of Estrogen receptor beta (Homo sapiens) (Q92731 whole entry, looked up): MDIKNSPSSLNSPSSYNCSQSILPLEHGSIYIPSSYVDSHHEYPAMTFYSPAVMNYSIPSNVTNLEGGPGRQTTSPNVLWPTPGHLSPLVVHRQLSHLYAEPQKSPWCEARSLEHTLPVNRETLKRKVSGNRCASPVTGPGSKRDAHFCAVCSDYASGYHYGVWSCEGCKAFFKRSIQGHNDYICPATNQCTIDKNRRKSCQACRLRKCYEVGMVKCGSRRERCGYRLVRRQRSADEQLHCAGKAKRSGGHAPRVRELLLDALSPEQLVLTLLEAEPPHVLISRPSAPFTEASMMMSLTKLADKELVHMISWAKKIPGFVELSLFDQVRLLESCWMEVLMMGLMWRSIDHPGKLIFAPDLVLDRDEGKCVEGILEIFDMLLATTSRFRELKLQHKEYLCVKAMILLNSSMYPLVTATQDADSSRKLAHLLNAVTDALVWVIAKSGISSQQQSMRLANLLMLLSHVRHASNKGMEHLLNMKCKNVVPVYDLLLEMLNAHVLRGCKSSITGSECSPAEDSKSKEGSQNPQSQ
In short: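 HEK293T ER-beta-UAS-bla; 2% charcoal-stripped FBS; cells pre-incubated 6 hr, compound 16 hr, 37C/5% CO2; LiveBLAzer B/G FRET substrate 2 h RT; fluorescence intensity read.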

[16] = qHTS assay to identify small molecule agonists or antagonists of the thyroid stimulating hormone receptor (TSHR) signaling pathway - wild type cell line counter screen (AID 1259384; calls by dose curve)
In short: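 Counter screen in untransfected Hek293: compounds (15-point titration, triplicate) plus phosphodiesterase inhibitor Ro20-1724 added after 18 h plating; 30 min RT. Intracellular cAMP via competitive d2/cryptate immunoassay, 1 h incubation.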

[17] = molecular target: Thyrotropin receptor (Homo sapiens) (UniProt P16473); assay: qHTS assay to identify small molecule antagonists of the thyroid stimulating hormone receptor (TSHR) signaling pathway (AID 1259385; calls by dose curve; also: nearly all actives have a fitted effect of over 20% in size)
Sequence of Thyrotropin receptor (Homo sapiens) (P16473 whole entry, looked up): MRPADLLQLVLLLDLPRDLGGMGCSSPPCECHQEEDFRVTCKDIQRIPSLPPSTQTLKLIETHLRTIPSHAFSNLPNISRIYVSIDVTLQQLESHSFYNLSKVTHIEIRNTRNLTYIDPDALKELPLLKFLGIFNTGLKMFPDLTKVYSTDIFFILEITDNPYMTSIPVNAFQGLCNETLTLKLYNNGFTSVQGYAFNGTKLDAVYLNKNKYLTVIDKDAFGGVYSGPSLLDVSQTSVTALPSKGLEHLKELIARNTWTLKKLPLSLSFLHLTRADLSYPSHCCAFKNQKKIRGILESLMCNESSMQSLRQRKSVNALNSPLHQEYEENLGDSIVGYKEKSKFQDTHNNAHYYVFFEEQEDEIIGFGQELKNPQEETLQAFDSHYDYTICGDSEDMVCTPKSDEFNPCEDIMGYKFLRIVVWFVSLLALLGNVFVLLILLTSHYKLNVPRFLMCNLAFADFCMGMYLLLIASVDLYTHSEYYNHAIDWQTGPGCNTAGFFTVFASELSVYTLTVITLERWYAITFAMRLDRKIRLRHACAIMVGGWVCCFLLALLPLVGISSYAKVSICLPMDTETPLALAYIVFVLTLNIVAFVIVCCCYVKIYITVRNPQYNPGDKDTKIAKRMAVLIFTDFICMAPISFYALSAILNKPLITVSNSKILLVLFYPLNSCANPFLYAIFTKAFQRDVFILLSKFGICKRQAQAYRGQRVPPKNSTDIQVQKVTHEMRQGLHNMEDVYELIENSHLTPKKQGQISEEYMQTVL
In short: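 Antagonist mode: compound-treated TSHR-expressing HEK293 cells were stimulated with 1.5 ng/mL TSH (final) in presence of Ro20-1724 for 30 min at RT. HTRF cAMP detection after 1 h; each compound tested at 15 concentrations, triplicate.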

[18] = qHTS assay to identify small molecule agonists of the estrogen receptor alpha (ER-alpha) signaling pathway in the presence of an antagonist - cell viability counter screen (AID 1259386);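 also: series mostly up to about 92 µM; cells exposed to compounds for 22 h at 37 °C before the viability read; nearly all actives have a fitted effect of over 30% in size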
In short: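 In this counter screen, compound effects on VM7Luc4E2 viability were tested in the presence of the antagonist ICI-182,780 at 10.0nM final. Compounds were dosed at 15 concentrations, exposure lasted 22hr, and the CellTiter-Fluor signal was read.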

[19] = molecular target: Estrogen receptor beta (Homo sapiens) (UniProt Q92731); assay: qHTS assay to identify small molecule antagonists of the estrogen receptor beta (ER-beta) signaling pathway (AID 1259378; active = well fitted inhibition curve with a large enough effect in the signal ratio in the repeat runs, not every such curve was filed as active; the % refers to the signal ratio)
In short: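 Antagonist mode: compounds added to beta-lactamase reporter HEK293T ER-beta-UAS cells stimulated with E2 (1nM final), 16 hr at 37C. LiveBLAzer B/G FRET substrate, 2 hours room temperature, fluorescence read-out.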

[20] = qHTS assay to identify small molecule phospholipidosis (PLD) inducers (AID 1259344; active = well fitted curve in the direction sought with a large enough effect; an effect the other way counts as inactive or inconclusive)
In short: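 Phospholipid accumulation was scored by imaging: fixed, Hoechst-counterstained HepG2 cells stained with LipidTOX Red after 24 h compound exposure at 37 C. Read-outs were pit count and pit intensity per well or per cell, with amiodarone and DMSO controls.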

Compound | Potency [1] | Potency [2] | Potency [3] | Potency [4] | Potency [5] | Potency [6] | Potency [7] | Potency [8] | Potency [9] | Potency [10] | Potency [11] | outcome [12] | Potency [13] | Potency [14] | Potency [15] | outcome [16] | Potency [17] | Potency [18] | Potency [19] | Potency [20]
Cc1ccc(C)cc1 | inactive | inactive | inactive | inactive | inactive | inactive | inactive | inactive | inactive | inactive | inactive | inactive | inactive | inactive |  |  |  |  |  | 
CC(C)OC(=O)C(O)(CC(=O)O)CC(=O)O | inactive | inactive | inactive | inactive | inactive | inactive | inactive | inactive | inactive | inactive |  | inactive | inactive | inactive | inactive | inactive | inactive | inactive |  | 
Cc1c(N)cccc1C(F)(F)F | inactive | inactive |  | inactive | inactive | inactive | inactive | inactive | inactive | inactive | inactive | inactive | inactive |  |  | inactive | inactive | inactive |  | 
CCCCCCCCCCOC(=O)c1ccccc1C(=O)OCCCCCCCC | inactive | inactive | inactive | inactive | inactive | inactive | inactive | inactive | inactive | inactive | inactive | inactive | inactive | inactive | inactive |  | inactive | inactive | inactive | 
c1ccsc1 | inactive | inactive | inactive | inactive | inactive |  | inactive | inactive | inactive | inactive | inactive | inactive | inactive | inactive |  | inactive | inactive | inactive |  | 
Nc1cc(Cl)c(O)c(Cl)c1 | inactive | inactive | inactive |  | inactive |  |  | inactive |  | inactive | inactive | inactive | inactive |  |  |  |  |  |  | 
CN(C)c1ccc(C(=C2C=CC(=[N+](C)C)C=C2)c2ccc(N(C)C)cc2)cc1 | 7.66 µM (active) and 6.86 µM (active) and 3.35 µM (active) | 1.53 µM (active) and 3.44 µM (active) and 1.88 µM (active) | 1.71 µM (active) and 3.86 µM (active) and 3.35 µM (active) | 9.64 µM (active) and 8.63 µM (active) and 11.9 µM (active) | 13.6 µM (active) and 27.3 µM (active) and 11.9 µM (active) | 9.64 µM (active) and 30.6 µM (active) and 13.3 µM (active) | 9.64 µM (active) and 30.6 µM (active) and 10.6 µM (active) | inactive | 1.53 µM (active) and 864 nM (active) and 3.35 µM (active) | 4.31 µM (active) and 13.7 µM (active) and 3.35 µM (active) | 10.8 µM (active) and 27.3 µM (active) and 13.3 µM (active) | inactive | 21.6 µM (active) and 27.3 µM (active) and 13.3 µM (active) | inactive | inactive |  |  |  |  | inactive
